Source: PubChem
TbPYK inhibitor – T. brucei pyruvate kinase inhibition. Q57TT1. TbPYK enzyme, Kinase-Glo Plus ATP luminescence, 45 min. Potency, µM (highest dose often 76.8 µM), for the others: top-dose activity, negative = inhibition, hits mostly inhibitors. hit rate 0.12% among 410,000. AID 624173; note: potency is the fitted concentration of half-maximal effect; % is set by controls: 0 for no effect and ±100 for the full control effect; nearly all actives have a fitted effect of over 50% in size
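Assay buffer: 50 mM TEA pH 7.2, 100 mM KCl, 10 mM MgCl2, 0.05% BSA, 0.01% Tween-20. Pyruvate kinase from T. brucei plus substrate met compound, then ADP (130 uM final). Luminescence was read post 45 min RT.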
LmPK inhibitor – inhibitors of Leishmania mexicana pyruvate kinase; AID 1721; hit rate 0.37% among 290,000; purified LmPK, Kinase-Glo ATP luminescence, 1 h; Potency, µM (doses to about 57.5 µM), for inactives: top-dose activity change, negative = inhibition, usual class: inhibitors; note: potency is the fitted concentration of half-maximal effect; % is set by controls: 0 for no effect and ±100 for the full control effect
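Kinase-Glo luminescence read after 1 h RT reaction of 0.1 nM LmPK with 0.5 mM PEP and 0.1 mM ADP. Activity scaled between uninhibited and enzyme-free controls.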
Shiga inhibitor – blocks Shiga toxin action in Vero cells; Vero cells, Shiga toxin protein synthesis inhibition reporter; inhibition, % at 38.7 µM; hit rate 9.2% among 290,000; in the data active = inhibition mostly above about 28%, no sharp cut-off; inactive = mostly below about 43%; note: 0% is about no effect
Giardia FBPA inh-1 – blocks Giardia fructose-bisphosphate aldolase activity; Potency, µM (highest dose often 59.6 µM), inactives show top-dose activity, negative = inhibition, hits mostly inhibitors; A8B2U2; hit rate 0.71% among 290,000; purified Giardia FBPA; AID 2451; note: potency is the fitted concentration of half-maximal effect; % is set by controls: 0 for no effect and ±100 for the full control effect; nearly all actives have a fitted effect of over 55% in size
Target sequence (A8B2U2 whole entry, looked up): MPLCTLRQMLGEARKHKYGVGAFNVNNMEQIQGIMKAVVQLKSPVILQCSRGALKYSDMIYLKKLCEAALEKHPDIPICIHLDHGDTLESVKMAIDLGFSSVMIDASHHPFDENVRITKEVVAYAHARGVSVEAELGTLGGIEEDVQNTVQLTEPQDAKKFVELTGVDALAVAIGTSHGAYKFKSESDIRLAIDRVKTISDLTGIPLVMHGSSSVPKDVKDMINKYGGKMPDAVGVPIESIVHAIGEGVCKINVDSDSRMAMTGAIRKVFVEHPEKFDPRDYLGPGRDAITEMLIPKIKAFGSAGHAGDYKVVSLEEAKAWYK
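40 nM FBPA preincubated 10 min at RT with compound (up to 57.5 uM final), then substrate plus GAPDH/TPI/NAD/arsenate coupling and diaphorase/resazurin added. Fluorescence read after 20 min at RT, 525/598 nm.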
Cycloheximide cs – counter-screen hit for Shiga toxin inhibitors, cycloheximide; hit rate 12% among 300,000; max response, %; cell reporter, cycloheximide protein synthesis inhibition counterscreen; AID 2314; in the data active = max response mostly above about 13%, no sharp cut-off; inactive = mostly below about 14%; note: read at 38.3 µM for the half of the compounds with a filed dose; 0% is about no effect
Sm TGR block – blocks Schistosoma mansoni thioredoxin glutathione reductase; purified TGR, DTNB reduction, TNB absorbance 405 nm; Potency, µM (titrated, usually from 114 µM), inactives show at the top dose activity change, negative = inhibition, actives largely listed as inhibitors; hit rate 3% among 360,000; AID 485364; note: potency is the fitted concentration of half-maximal effect; % is set by controls: 0 for no effect and ±100 for the full control effect; nearly all actives have a fitted effect of over 60% in size
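Kinetic colorimetric format: TGR-catalysed, NADPH-driven DTNB reduction monitored via TNB absorbance. Enzyme dispensed at 20 nM; compound exposure 15 min at room temperature before reaction start.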
Giardia growth – Giardia lamblia growth inhibition; shares compounds with Giardia FBPA inh-1; Giardia lamblia trophozoite growth inhibition; Potency, µM (top dose mostly 57.5 µM), for the others: top-dose activity change, negative = inhibition, actives largely listed as inhibitors; hit rate 5% among 1,500; AID 2785;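 note: potency is the fitted concentration of half-maximal effect; trophozoites exposed to compound for 48 h at 37 °C; % is set by controls: 0 for no effect and ±100 for the full control effect; nearly all actives have a fitted effect of over 70% in size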
Mammal cell tox – toxic to mammalian cells in Giardia aldolase counter-screen. mammalian cell viability counter-screen, qHTS. hit rate 4% among 1,500. AID 2786. shares compounds with Giardia FBPA inh-1. Potency, µM (highest dose often 57.5 µM), for inactives: top-dose viability change, negative = toxicity, usual class: inhibitors;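 note: Chinese hamster ovary cells used as mammalian cytotoxicity surrogate; viability measured as cellular ATP by luminescence; potency is the fitted concentration of half-maximal effect; compound exposure lasted 48 h before reading; % is set by controls: 0 for no effect and ±100 for the full control effect; nearly all actives have a fitted effect of over 60% in size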
Giardia FBPA inh-2 – confirmation of Giardia fructose-bisphosphate aldolase inhibitors | AID 2787 | purified Giardia aldolase enzyme activity, qHTS | Potency, µM (titrated, usually from 57.5 µM), without a hit: top-dose activity change, negative = inhibition, most hits filed as inhibitors | hit rate 5% among 1,500 | shares compounds with Giardia FBPA inh-1; note: potency is the fitted concentration of half-maximal effect; % is set by controls: 0 for no effect and ±100 for the full control effect; nearly all actives have a fitted effect of over 45% in size
Rabbit FBPA inh – selectivity test for Giardia aldolase inhibitors: rabbit aldolase; Rabbit muscle FBPA enzyme inhibition, selectivity counter-screen; hit rate 4% among 1,500; Potency, µM (highest dose often 57.5 µM), without a hit: top-dose activity, negative = inhibition, hits mostly inhibitors; AID 2794; shares compounds with Giardia FBPA inh-1; note: potency is the fitted concentration of half-maximal effect; % is set by controls: 0 for no effect and ±100 for the full control effect; nearly all actives have a fitted effect of over 60% in size
GAPDH coupling – counter-screen for Giardia aldolase inhibitors: GAPDH coupling enzyme. shares compounds with Giardia FBPA inh-1. GAPDH coupling enzyme counterscreen, biochemical, qHTS. Potency, µM (highest dose often 57.5 µM), for the others: at the highest dose activity change, negative = inhibition, usual class: inhibitors. hit rate 6% among 1,500. AID 2795; note: potency is the fitted concentration of half-maximal effect; % is set by controls: 0 for no effect and ±100 for the full control effect; nearly all actives have a fitted effect of over 55% in size
* hit, by the source's call; [ ] = dose if it differs, or a comment. The full list was thinned out, with hits kept by preference. Unless noted, calls come from the whole dose curve; as a rule, active = well fitted curve in the direction sought with a large enough effect; inconclusive = small, poorly fitted or top-dose-only effect, or another doubt; inactive = no such curve, though single readings can be large; an effect the other way counts as inactive or inconclusive.

Screening CSC(=S)N/N=C/c1ccc(Br)cc1 returned TbPYK inhibitor 1%, LmPK inhibitor -1%, Shiga inhibitor 14, Giardia FBPA inh-1 4%, Cycloheximide cs 18 and Sm TGR block -9%.
C1CC(CN2CCOCC2)CN(c2nc3nonc3nc2N2CCSCC2)C1 (stereo not drawn) was read as TbPYK inhibitor -1%, LmPK inhibitor -4%, Shiga inhibitor -17, Giardia FBPA inh-1 7%, Cycloheximide cs -1 and Sm TGR block inconclusive.
`CCCCN1CCc2[nH]c(=S)[nH]c(=O)c2C1` gave TbPYK inhibitor -10%, LmPK inhibitor -3%, Shiga inhibitor -15, Giardia FBPA inh-1 16µM*, Cycloheximide cs -2, Sm TGR block -8%, Giardia growth inconclusive, Mammal cell tox -3%, Giardia FBPA inh-2 5%, Rabbit FBPA inh -3% and GAPDH coupling 2%.
For c1ccc2cc(OCCCn3ccnc3)ccc2c1 the results were TbPYK inhibitor 7%, LmPK inhibitor -2%, Shiga inhibitor 17, Giardia FBPA inh-1 22µM*, Cycloheximide cs 17*, Sm TGR block 10%, Giardia growth 106%, Mammal cell tox 0%, Giardia FBPA inh-2 0%, Rabbit FBPA inh 3% and GAPDH coupling 13%.
Brc1ccc(CSc2ncn[nH]2)cc1 was read as TbPYK inhibitor 2%, LmPK inhibitor 1%, Shiga inhibitor -5, Giardia FBPA inh-1 -10%, Cycloheximide cs -2 and Sm TGR block 13%[11.4 µM].
O=C(Nc1nnc(C2=COCCO2)o1)c1ccc(S(=O)(=O)N2CCCC2)cc1 was read as TbPYK inhibitor 2%, LmPK inhibitor 1%[11.5 µM], Shiga inhibitor 2, Giardia FBPA inh-1 3.5µM*, Cycloheximide cs -1, Sm TGR block -1%, Giardia growth 25%[38.3 µM], Mammal cell tox -4%, Giardia FBPA inh-2 -6%, Rabbit FBPA inh -3% and GAPDH coupling 2%.
For Cc1cccc(CC(C)NC(=O)CCc2nnc(CCCCc3ccccc3)o2)n1 (stereo not drawn) the results were TbPYK inhibitor -5%, LmPK inhibitor 0%, Shiga inhibitor -35, Giardia FBPA inh-1 3%, Cycloheximide cs -1 and Sm TGR block 7%[57.1 µM].
For COc1ccc(CCNC(=O)CSc2nc3[nH]ncc3c(=O)n2-c2ccccc2Br)cc1OC the results were TbPYK inhibitor -11%, LmPK inhibitor 8%[11.5 µM], Shiga inhibitor 8, Giardia FBPA inh-1 -3%, Cycloheximide cs 2 and Sm TGR block 9%.
For CCn1nc(C)cc1-c1n[nH]c(=S)n1N the results were TbPYK inhibitor inconclusive, LmPK inhibitor 2%, Shiga inhibitor -26, Giardia FBPA inh-1 7.1µM*, Cycloheximide cs -3, Sm TGR block 13%, Giardia growth 17%, Mammal cell tox 21%, Giardia FBPA inh-2 7%, Rabbit FBPA inh -3% and GAPDH coupling 14%.
